Test results: PubChem BioAssay (NCATS)
Values without a mark were called inactive. Results filed as inconclusive are left out. Where a call stands in place of a potency, no number is given. The source made the active and inactive calls. Unless noted, calls come from the whole dose curve; as a rule, active = well fitted curve in the direction sought with a large enough effect; inconclusive = small, poorly fitted or top-dose-only effect, or another doubt; inactive = no such curve, though single readings can be large; an effect the other way counts as inactive or inconclusive.

Tests used:
[1] = AP1 Signaling Pathway (AID 357; active = well fitted curve in either direction with a large enough effect, not every such curve was filed as active;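 note: ME-180 reporter cells stimulated with EGF at its EC50 level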); details: ME-180 AP-1-bla reporter, EGF-induced, beta-lactamase ratio, 5 h; at 7.69 µM (top of the series) unless noted
Outline: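 Cells are seeded overnight, exposed to compound titrations and an EC50 level of EGF for 5 hours at 37 °C, then loaded with CCF4 dye for 2.5 hours. Beta-lactamase activity under the AP-1 element is read as a blue/green ratio.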

[2] = target: Cytochrome P450 1A2 (Homo sapiens) (UniProt P05177); test: p450-cyp1a2 (AID 410; calls by dose curve; note: potency is the fitted concentration of half-maximal effect)
Chain of Cytochrome P450 1A2 (Homo sapiens) (P05177 whole entry, looked up): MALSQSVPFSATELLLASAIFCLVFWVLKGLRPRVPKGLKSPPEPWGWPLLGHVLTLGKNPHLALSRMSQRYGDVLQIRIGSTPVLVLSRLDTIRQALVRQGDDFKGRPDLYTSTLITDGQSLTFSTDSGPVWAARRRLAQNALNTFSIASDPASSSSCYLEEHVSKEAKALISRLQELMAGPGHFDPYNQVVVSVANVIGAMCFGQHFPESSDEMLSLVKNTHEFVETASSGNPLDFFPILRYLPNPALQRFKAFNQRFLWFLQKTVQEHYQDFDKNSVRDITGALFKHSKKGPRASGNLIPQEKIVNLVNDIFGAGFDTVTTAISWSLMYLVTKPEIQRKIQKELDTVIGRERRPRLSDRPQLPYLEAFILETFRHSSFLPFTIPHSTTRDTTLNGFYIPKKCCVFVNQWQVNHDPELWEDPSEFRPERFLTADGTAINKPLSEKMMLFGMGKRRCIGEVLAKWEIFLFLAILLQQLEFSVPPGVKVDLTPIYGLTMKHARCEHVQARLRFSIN
Outline: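 Luminescent demethylation readout: Luciferin-ME (100uM, equal to Km) turned over by 20nM CYP1A2 for 60 min at room temperature after NADPH regeneration addition, following 10 min compound preincubation. Normalization used 57 uM furafylline as full inhibition.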

[3] = NFAT Signaling Pathway (AID 444; active = well fitted curve in either direction with a large enough effect, not every such curve was filed as active;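 note: carbachol stimulus at about its EC50 of 1 µM final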); details: Jurkat NFAT-bla M1, carbachol, beta-lactamase ratio, 5 h; at 7.69 µM (top of the series) unless noted
Outline: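 Jurkat cells carrying an NFAT-driven β-lactamase reporter and co-transfected muscarinic M1 receptor were treated with compound plus carbachol (1 uM final, an EC50 level) for 5 h at 37 °C. CCF4 loading followed for 1 h at RT; 460/530 nm ratio gave %activity.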

[4] = Stat Signaling Pathway (AID 446; active = well fitted curve in either direction with a large enough effect, not every such curve was filed as active;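 note: ME-180 cervical cancer cells given 40 pM IL-6 alongside compound; SIE-controlled beta-lactamase reporter measured as 460/530 nm FRET emission ratio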); details: ME-180 (cervical carcinoma) SIE beta-lactamase reporter, IL-6 stimulated, 5 h; at 7.69 µM (top of the series) unless noted
Outline: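 Normalization used AC90 stimulation (300 pM IL-6) and AC90 inhibition (125 nM pan-JAK inhibitor at 40 pM IL-6). The underlying signal is SIE-driven beta-lactamase in ME-180 cells after 5 h IL-6 exposure with compound.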

[5] = target: Glucocorticoid receptor (Homo sapiens) (UniProt P04150); test: GR-GFP Redistribution (AID 450;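 active = compounds whose dose series gives a full or clear partial fitted curve of increased nuclear translocation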; note: potency is the fitted concentration of half-maximal effect); details: U2OS GR-GFP nuclear translocation, laser cytometry, 2 h
Chain of Glucocorticoid receptor (Homo sapiens) (P04150 whole entry, looked up, the tested form may be a part): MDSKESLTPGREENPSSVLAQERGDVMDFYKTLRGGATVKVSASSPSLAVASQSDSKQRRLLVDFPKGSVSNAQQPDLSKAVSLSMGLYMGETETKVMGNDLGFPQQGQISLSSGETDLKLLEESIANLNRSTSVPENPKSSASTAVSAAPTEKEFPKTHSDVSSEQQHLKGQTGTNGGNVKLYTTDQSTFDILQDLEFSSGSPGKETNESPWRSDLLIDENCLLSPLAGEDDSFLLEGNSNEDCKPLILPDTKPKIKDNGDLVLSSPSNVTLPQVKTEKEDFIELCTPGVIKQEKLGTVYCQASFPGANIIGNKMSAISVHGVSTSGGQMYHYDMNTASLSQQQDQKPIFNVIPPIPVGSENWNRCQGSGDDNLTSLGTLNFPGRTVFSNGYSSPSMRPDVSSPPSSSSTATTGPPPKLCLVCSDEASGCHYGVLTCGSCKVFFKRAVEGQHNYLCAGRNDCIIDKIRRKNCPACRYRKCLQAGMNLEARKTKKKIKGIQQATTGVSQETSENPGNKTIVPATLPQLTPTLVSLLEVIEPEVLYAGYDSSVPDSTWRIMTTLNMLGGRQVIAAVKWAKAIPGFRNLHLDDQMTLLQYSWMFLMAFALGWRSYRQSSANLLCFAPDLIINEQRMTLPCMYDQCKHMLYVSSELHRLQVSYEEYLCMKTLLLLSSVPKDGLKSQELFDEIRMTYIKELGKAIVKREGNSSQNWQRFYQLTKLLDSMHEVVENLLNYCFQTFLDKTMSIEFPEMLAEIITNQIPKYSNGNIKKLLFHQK

[6] = target: Glucocorticoid receptor (Homo sapiens) (UniProt P04150); test: GR-EFC Redistribution (AID 451; calls by dose curve; note: potency is the fitted concentration of half-maximal effect); details: CHO-K1 GR-EFC translocation, beta-gal luminescence, 2 h
Outline: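 CHO-K1 cells stably expressing nuclear-localized β-gal enzyme acceptor and GR fused C-terminally to the enzyme donor fragment; ligand-driven nuclear translocation restores β-gal by complementation. Compounds titrated up to 46 uM final, 2 h at 37 °C; luminescence read.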

[7] = target: Mitogen-activated protein kinase 10 (Mus musculus) (UniProt Q61831); test: JNK3 AlphaScreen Assay (AID 530; active = well fitted curve in either direction with a large enough effect, not every such curve was filed as active;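 note: kinase came from lysate of stimulated human HepG2 cells; signal reports phosphorylation of biotinylated GST-cJun 1-79 at Ser73 with 10 µM ATP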)
Outline: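 Phosphorylation of biotinylated GST-cJun(1-79) at Ser73 is measured by AlphaScreen proximity luminescence. Enzyme is JNK3 in HepG2 lysates activated with interleukin-1beta and tumor necrosis factor alpha; ATP is 10 uM final.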

[8] = target: 3',5'-cyclic-AMP phosphodiesterase 4B (Homo sapiens) (UniProt Q07343); test: qHTS Assay for Inhibitors of PDE-IV (AID 607; active = well fitted activation curve with a large enough effect in the main read-out, with a control signal flat, not every such curve was filed as active)
Chain of 3',5'-cyclic-AMP phosphodiesterase 4B (Homo sapiens) (Q07343 whole entry, looked up): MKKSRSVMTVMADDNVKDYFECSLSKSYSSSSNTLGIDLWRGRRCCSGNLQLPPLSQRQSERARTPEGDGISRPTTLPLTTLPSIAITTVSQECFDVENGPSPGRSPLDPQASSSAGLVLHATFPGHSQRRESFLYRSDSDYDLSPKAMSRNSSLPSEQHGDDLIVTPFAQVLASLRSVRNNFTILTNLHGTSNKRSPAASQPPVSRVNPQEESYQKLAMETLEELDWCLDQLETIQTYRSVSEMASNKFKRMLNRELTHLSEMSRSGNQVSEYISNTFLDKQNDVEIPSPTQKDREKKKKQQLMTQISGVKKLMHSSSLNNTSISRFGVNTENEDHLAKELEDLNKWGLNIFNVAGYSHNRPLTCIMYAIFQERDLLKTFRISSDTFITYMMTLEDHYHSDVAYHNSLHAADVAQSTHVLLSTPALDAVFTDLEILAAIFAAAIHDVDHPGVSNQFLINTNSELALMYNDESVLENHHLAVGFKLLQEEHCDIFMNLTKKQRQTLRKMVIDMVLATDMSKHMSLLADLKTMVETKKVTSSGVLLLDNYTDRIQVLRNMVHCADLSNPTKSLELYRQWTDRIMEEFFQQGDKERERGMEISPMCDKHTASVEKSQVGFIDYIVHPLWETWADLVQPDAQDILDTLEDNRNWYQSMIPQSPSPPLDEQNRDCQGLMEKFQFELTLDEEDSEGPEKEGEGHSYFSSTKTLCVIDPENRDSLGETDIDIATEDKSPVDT
Outline: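 HEK293 ACTOne cells with CNG channel (1000/well), endogenous PDE4; membrane potential dye, compounds up to 22.9 uM final. Fluorescence Ex 535/Em 590; RO 20-1724 (100 uM final) as reference.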

[9] = target: Guanine nucleotide-binding protein G(i) subunit alpha-1 (Homo sapiens) (UniProt P63096); test: qHTS Assay for Inhibitors of RGS12 GoLoco Motif Activity (Green Fluorophore) (AID 879);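 note: negative values mean loss of peptide binding seen as reduced polarization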
Chain of Guanine nucleotide-binding protein G(i) subunit alpha-1 (Homo sapiens) (P63096 whole entry, looked up): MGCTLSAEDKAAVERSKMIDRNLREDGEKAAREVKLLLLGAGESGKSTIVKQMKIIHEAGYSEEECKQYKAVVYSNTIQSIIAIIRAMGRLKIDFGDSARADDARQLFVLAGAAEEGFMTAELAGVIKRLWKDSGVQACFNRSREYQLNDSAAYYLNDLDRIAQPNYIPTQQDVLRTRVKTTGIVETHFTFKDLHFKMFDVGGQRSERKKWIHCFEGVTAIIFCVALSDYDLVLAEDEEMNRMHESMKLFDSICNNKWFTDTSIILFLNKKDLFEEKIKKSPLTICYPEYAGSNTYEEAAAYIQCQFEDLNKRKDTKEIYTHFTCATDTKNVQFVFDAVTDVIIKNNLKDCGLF
Outline: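 A drop in FITC polarization marked displacement of the FITC-tagged RGS12 GoLoco peptide (10 nM) from Gαi1 (50 nM). Compounds were incubated 10 min at room temperature in Tris pH 7.5 buffer containing 150 mM NaCl, 0.1 mM GDP and 0.05% NP40; unlabeled peptide titration served as control.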

[10] = target: Cytochrome P450 2D6 (Homo sapiens) (UniProt P10635); test: qHTS Assay for Inhibitors and Substrates of Cytochrome P450 2D6 (AID 891); note: potency is the fitted concentration of half-maximal effect; nearly all actives have a fitted effect of over 60% in size
Outline: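 Luminescent read-out of luciferin formed by 5 nM human CYP2D6 demethylating 30 uM Luciferin-ME EGE (Km level) over 60 min at room temperature after NADPH regeneration addition. Data normalized to full inhibition by 1.43 uM quinidine.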

[11] = target: Muscarinic acetylcholine receptor M1 (Rattus norvegicus) (UniProt P08482); test: qHTS Assay for Antagonists of Acetylcholine Muscarinic M1 Receptor: Measurement of IP-One Response (AID 944); note: nearly all actives have a fitted effect of over 75% in size
Chain of Muscarinic acetylcholine receptor M1 (Rattus norvegicus) (P08482 whole entry, looked up): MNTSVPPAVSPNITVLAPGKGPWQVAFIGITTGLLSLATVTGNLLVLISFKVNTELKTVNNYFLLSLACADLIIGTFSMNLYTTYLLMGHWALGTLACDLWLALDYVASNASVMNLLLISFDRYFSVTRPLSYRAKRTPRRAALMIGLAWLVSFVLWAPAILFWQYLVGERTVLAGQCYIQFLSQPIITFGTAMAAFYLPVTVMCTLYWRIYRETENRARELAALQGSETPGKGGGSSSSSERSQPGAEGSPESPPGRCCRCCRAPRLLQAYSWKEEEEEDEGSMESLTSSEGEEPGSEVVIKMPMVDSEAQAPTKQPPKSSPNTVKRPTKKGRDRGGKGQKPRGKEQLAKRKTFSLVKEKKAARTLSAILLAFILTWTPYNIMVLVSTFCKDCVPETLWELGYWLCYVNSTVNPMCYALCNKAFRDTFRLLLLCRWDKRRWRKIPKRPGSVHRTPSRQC
Outline: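 IP1 accumulation measured via TR-FRET between d2-IP1 and Eu-cryptate anti-IP1 antibody after carbachol (200 nM, EC80) stimulation for 30 min; rat M1-transfected CHO cells received compound 10 min before agonist.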

[12] = target: Pyruvate kinase (Leishmania mexicana) (UniProt Q27686); test: qHTS Validation Assay for Inhibitors of Leishmania Mexicana Pyruvate Kinase (AID 945)
Chain of Pyruvate kinase (Leishmania mexicana) (Q27686 2-499 E452W): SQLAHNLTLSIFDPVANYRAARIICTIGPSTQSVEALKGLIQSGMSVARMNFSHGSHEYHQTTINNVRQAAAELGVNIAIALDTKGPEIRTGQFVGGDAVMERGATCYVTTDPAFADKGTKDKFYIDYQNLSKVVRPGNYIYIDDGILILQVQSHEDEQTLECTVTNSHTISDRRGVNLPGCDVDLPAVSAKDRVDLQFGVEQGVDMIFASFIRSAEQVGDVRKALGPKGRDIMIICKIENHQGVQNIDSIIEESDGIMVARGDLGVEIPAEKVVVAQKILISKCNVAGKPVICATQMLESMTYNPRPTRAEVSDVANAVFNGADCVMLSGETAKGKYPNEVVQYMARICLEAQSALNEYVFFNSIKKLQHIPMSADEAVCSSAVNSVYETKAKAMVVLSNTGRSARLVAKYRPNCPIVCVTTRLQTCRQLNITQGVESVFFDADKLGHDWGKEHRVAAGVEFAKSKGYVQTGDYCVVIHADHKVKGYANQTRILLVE
Outline: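 LmPYK E451W 0.2 nM; 0.5 mM PEP, 0.1 mM ADP, 7 mM MgCl2, 50 mM KCl, imidazole pH 7.2, 0.01% Tween 20, 0.05% BSA; 1 h RT; PKLight luminescence; DMSO-normalized.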

[13] = target: Pyruvate kinase PKM (Homo sapiens) (UniProt P14618); test: qHTS Assay for Activators of Human Muscle Pyruvate Kinase (AID 954; active = well fitted curve in the direction sought with a large enough effect, not every such curve was filed as active)
Chain of Pyruvate kinase PKM (Homo sapiens) (P14618 whole entry, looked up): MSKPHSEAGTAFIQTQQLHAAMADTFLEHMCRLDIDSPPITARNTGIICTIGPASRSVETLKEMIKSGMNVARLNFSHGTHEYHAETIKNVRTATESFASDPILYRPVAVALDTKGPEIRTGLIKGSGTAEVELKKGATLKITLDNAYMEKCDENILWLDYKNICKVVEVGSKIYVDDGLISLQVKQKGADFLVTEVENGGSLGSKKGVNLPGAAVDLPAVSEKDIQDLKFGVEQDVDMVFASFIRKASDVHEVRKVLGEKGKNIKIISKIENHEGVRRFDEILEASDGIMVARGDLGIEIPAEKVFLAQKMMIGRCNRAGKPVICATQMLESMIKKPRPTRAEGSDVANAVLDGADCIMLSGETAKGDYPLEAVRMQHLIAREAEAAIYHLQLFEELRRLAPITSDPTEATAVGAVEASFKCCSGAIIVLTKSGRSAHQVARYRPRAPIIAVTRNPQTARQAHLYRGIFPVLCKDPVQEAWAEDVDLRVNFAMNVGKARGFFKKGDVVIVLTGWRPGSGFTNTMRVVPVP
Outline: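 Compound pinned into substrate mix (0.5 mM PEP, 0.1 mM ADP), then 0.1 nM PKM2 added; 1 h, RT. Stop/detection luciferase reagent added, luminescence read. Normalized to no-inhibition and no-enzyme or reference-inhibitor controls.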

[14] = target: Alpha-galactosidase A (Homo sapiens) (UniProt P06280); test: Counterscreen for Glucocerebrosidase Inhibitors: qHTS Assay for Human alpha-Galactosidase at pH 4.5 (AID 992)
Chain of Alpha-galactosidase A (Homo sapiens) (P06280 whole entry, looked up): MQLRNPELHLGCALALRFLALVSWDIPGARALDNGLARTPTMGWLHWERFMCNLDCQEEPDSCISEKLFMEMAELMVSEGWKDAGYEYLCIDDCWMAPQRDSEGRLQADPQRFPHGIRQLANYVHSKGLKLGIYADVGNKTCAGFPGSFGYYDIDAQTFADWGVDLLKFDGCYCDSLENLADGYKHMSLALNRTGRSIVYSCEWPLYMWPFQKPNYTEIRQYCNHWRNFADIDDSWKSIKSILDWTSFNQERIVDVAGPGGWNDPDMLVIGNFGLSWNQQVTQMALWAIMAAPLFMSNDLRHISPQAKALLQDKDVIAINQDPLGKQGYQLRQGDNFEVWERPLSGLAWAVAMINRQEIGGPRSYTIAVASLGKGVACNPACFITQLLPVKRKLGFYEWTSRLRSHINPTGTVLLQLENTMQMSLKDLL
Outline: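 Steps: enzyme (2 nM final), then compound across 0.7 nM to 77 uM, then 80 uM fluorogenic galactopyranoside substrate; incubate 20 min at room temperature; quench at pH 10; measure fluorescence at 365/440 nm.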

[15] = target: alpha-glucosidase (Oryza sativa, rice) (UniProt Q653V4); test: Counterscreen for Glucocerebrosidase Inhibitors: qHTS Assay for Rice alpha-Glucosidase at pH 5.0 (AID 997)
Outline: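 Endpoint fluorogenic assay at pH 5.0: compounds (0.7 nM to 77 uM) titrated against 4 nM rice enzyme and 400 uM 4-MU-alpha-glucoside for 20 min at room temperature; NaOH/glycine stop, read ex 365/em 440 nm, Hill-fitted AC50.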

[16] = target: Cytochrome P450 2C19 (Homo sapiens) (UniProt P33261); test: qHTS Assay for Inhibitors and Substrates of Cytochrome P450 2C19 (AID 899); note: nearly all actives have a fitted effect of over 60% in size
Outline: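 Human CYP2C19 (5nM) with Luciferin-H EGE at 10uM (its KM) in 50mM KPO4 was preincubated with compound for 10 min at 37C. NADPH regeneration started a 60 min 37C reaction. Luciferin was read by luminescence, normalized to 57uM ketoconazole.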

[17] = target: Cytochrome P450 3A4 (Homo sapiens) (UniProt P08684); test: qHTS Assay for Activators of Cytochrome P450 3A4 (AID 885); note: nearly all actives have a fitted effect of over 65% in size; note: potency is the fitted concentration of half-maximal effect
Chain of Cytochrome P450 3A4 (Homo sapiens) (P08684 whole entry, looked up): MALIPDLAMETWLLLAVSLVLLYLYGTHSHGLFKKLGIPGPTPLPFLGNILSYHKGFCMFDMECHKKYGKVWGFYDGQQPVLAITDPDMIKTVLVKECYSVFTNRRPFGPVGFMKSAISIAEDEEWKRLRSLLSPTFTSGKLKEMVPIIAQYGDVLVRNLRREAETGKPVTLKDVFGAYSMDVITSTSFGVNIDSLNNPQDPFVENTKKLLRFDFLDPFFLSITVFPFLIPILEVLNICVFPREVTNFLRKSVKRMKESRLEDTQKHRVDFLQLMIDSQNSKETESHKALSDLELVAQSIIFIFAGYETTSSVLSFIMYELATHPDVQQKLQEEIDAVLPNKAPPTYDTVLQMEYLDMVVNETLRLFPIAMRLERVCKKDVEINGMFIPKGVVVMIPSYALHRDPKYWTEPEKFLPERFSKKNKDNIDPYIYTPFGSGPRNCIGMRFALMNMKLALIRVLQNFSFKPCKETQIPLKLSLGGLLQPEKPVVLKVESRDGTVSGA
Outline: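 Human CYP3A4 dealkylates Luciferin-PPXE to luciferin, which luciferase detection converts to light. Substrate was at its KM (25uM), buffer 200mM KPO4, reaction 60 min at RT.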

[18] = qHTS Assay for Identification of Small Molecule Agonists for Thrombopoietin (TPO) Signaling Pathway (AID 917)
Outline: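 First, Ba/F3 cells with human TPO receptor were held overnight without IL-3. Next, compounds and TPO (26 pM final) were added. After 24 hrs at 37 C, luciferase detection reagent was added and luminescence measured following 10 min at room temperature.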

[19] = qHTS Assay for Identification of Small Molecule Antagonists for NFkB Signaling Pathway (AID 895; active = well fitted inhibition curve with a large enough effect in the signal ratio, with a control signal flat, not every such curve was filed as active; the % refers to the signal ratio; note: potency is the fitted concentration of half-maximal effect)
Outline: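 NFkB-bla ME-180 cervical carcinoma cells with beta-lactamase reporter under NFkB response element; compounds added, then TNF alpha at 10 pM final (EC50), 5 h at 37 C. LiveBLAzer substrate 2 h, room temperature; emission 460/530 nm at 405 nm excitation.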

[20] = target: Muscarinic acetylcholine receptor M1 (Rattus norvegicus) (UniProt P08482); test: qHTS Assay for Antagonists of Acetylcholine Muscarinic M1 Receptor: Kinetic Measurement of Intracellular Calcium Response (AID 943);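 note: Fluo-4 calcium signal as peak divided by basal fluorescence over 4 min; nearly all actives have a fitted effect of over 75% in size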
Outline: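 Antagonism measured as reduction of carbachol-evoked (EC80, 100 nM final) calcium flux in rat M1-CHO cells after 10 min compound exposure. Fluo-4 signal read kinetically; ratio of maximal to basal fluorescence.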

| Compound | activity change, negative = inhibition [1] | Potency [2] | activity change, negative = inhibition [3] | activity, negative = inhibition [4] | Potency [5] | Potency [6] | Potency [7] | Potency [8] | outcome [9] | Potency [10] | Potency [11] | outcome [12] | outcome [13] | outcome [14] | Potency [15] | Potency [16] | Potency [17] | outcome [18] | Potency [19] | Potency [20] |
| --- | --- | --- | --- | --- | --- | --- | --- | --- | --- | --- | --- | --- | --- | --- | --- | --- | --- | --- | --- | --- |
| CN1CCc2cc(Cl)c(O)cc2[C@H](c2ccccc2)C1 | 15.7% [at 38 µM] | 31.6 µM (active) | -3.81% [at 38 µM] | 19.6% [at 38 µM] | > 46 µM | > 46 µM | inactive | inactive | inactive | 0.631 µM (active) | inactive | inactive | inactive | inactive | inactive |  |  |  |  |  |
| CCCCCCCCCC[Si](C)(C)CCC(=O)N[C@@H](Cc1ccc(C)cc1)c1ccccc1 | 20.2% [at 38 µM] | 31.6 µM (active) | -7.96% [at 38 µM] | -5.69% [at 38 µM] | > 46 µM | > 46 µM | inactive | inactive | inactive |  | inactive | inactive | inactive | inactive | inactive | inactive |  |  |  |  |
| Cc1cccc(C)c1OC[C@@H](N)C(C)C | 9.48% [at 38 µM] | 12.6 µM (active) | 4.41% [at 38 µM] | 4.92% [at 38 µM] | > 46 µM | > 46 µM | inactive | inactive | inactive |  | inactive | inactive | inactive | inactive | inactive |  | inactive |  |  |  |
| Nc1nc(N)c2nc(CNc3ccc(C(=O)N[C@H](CCC(=O)O)C(=O)O)cc3)cnc2n1 | 1.47% [at 38 µM] | inactive | 13.5% [at 38 µM] | -0.643% [at 38 µM] | > 46 µM | > 46 µM | inactive | inactive | inactive |  |  | inactive | inactive | inactive | inactive |  |  | inactive |  |  |
| COc1cc2c(cc1OC)[C@H](c1ccccc1)CN(C)CC2 | -2.12% [at 38 µM] | inactive | -8.45% [at 38 µM] | 0.584% [at 38 µM] | > 46 µM | > 46 µM | inactive | inactive | inactive |  | inactive | inactive | inactive | inactive | inactive |  | 12.6 µM (active) | inactive | inactive |  |
| CNC(=O)[C@@H]1O[C@@H](n2cnc3c(NCc4ccc(N)cc4)ncnc32)[C@@H](O)[C@H]1O | -7.83% [at 38 µM] | inactive | 4.77% [at 38 µM] | -2.42% [at 38 µM] | > 46 µM | > 46 µM | inactive | inactive | inactive |  | inactive | inactive | inactive | inactive | inactive |  | inactive | inactive | 12.6 µM (active) | inactive |
